Compound activity: PubChem, National Center for Advancing Translational Sciences (NCATS)
SARS PLpro yeast: blocks SARS-CoV papain-like protease in a yeast assay | AID 485353 | S. cerevisiae expressing SARS-CoV PLpro, growth rescue | Potency, µM (highest dose often 32.9 µM), without a hit: at the top dose activity, positive = growth rescue, actives largely listed as activators | hit rate 0.19% among 330,000; calls by dose curve; also: potency is read from the fitted curve at half-maximal effect; 0% is about no effect; nearly all actives have a fitted effect of over 55% in size
HCV inh: inhibitors of hepatitis C virus infection. Potency, µM (titrated, usually from 41.8 µM), for the others: top-dose activity change, negative = inhibition, hits mostly inhibitors. hit rate 3.4% among 340,000. AID 651820. Huh7.5.1 HCVcc-Cre infection, luciferase reporter, 44 h; active = well fitted inhibition curve with a large enough effect; inconclusive = small, poorly fitted or top-dose-only effect, or another doubt; inactive = no such curve, though single readings can be large or run the other way; also: potency is read from the fitted curve at half-maximal effect; % is scaled to controls: 0 for no effect and ±100 for the full control effect
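Infectious HCVcc-Cre (~0.5 moi) was added to cells just after compound, with cells seeded 4 h earlier at 1,000 per well. Luciferase activity after 44 h culture reported infection; substrate was incubated 15 min at room temperature before reading.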
LASV entry inh: blocks Lassa virus binding to or entry into cells | Potency, µM (titrated, usually from 37.9 µM), without a hit: top-dose activity change, negative = inhibition, usual class: inhibitors | Lassa virus pseudotype entry inhibition, cell reporter | hit rate 1.2% among 300,000; calls by dose curve; tested in HEK293 cells; also: potency is read from the fitted curve at half-maximal effect; % is scaled to controls: 0 for no effect and ±100 for the full control effect; nearly all actives have a fitted effect of over 50% in size
MARV entry inh: blocks Marburg virus binding to or entry into cells; Marburg virus pseudotyped entry inhibition, cell reporter; Potency, µM (highest dose often 37.8 µM), for inactives: at the highest dose activity change, negative = inhibition, actives largely listed as inhibitors; hit rate 1.8% among 300,000; AID 540276; calls by dose curve; tested in HEK293 cells; also: potency is read from the fitted curve at half-maximal effect; % is scaled to controls: 0 for no effect and ±100 for the full control effect
FMDV antiviral: foot and mouth disease virus antiviral activity | FMDV antiviral cell-based qHTS | hit rate 1.2% among 410,000 | Potency, µM (top dose mostly 57.9 µM), inactives show at the highest dose activity change, negative = inhibition, most hits filed as inhibitors; calls by dose curve; tested in HEK293T cells; also: read-out not given here; potency is read from the fitted curve at half-maximal effect; % is scaled to controls: 0 for no effect and ±100 for the full control effect; nearly all actives have a fitted effect of over 45% in size
HCMV antiviral: blocks human cytomegalovirus replication; HFF cells, HCMV-luciferase reporter, 72 h; hits give low values; activity change, negative = inhibition, % at 57.5 µM; hit rate 4.5% among 410,000; AID 1259415; in the data active = activity change below about -60%; inconclusive = no clear call, values can overlap the other calls; inactive = above about -39%; also: % is scaled to controls: 0 for no effect and ±100 for the full control effect
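Two compound doses tested in HFFs infected with HCMV-luciferase, MOI 1 PFU/cell, 72 h at 37C. Lysate luminescence read with OneGlo; data normalized against buffer-only and 10uM Salinomycin inhibitor controls.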
Numbers without * were called inactive; ? = inconclusive; · = no result shown; + = active, no number; ! = a repeat was not active; [ ] = dose if it differs, or a comment. Shown are actives, neighbours in structure and some others; about 8% of the full set was active somewhere.

SMILES | SARS PLpro yeast | HCV inh | LASV entry inh | MARV entry inh | FMDV antiviral | HCMV antiviral
Cc1cc(C)nc(SCc2nnc(SCC(=O)Nc3ccc(Cl)c(C(F)(F)F)c3)o2)n1 | -12% | 13% | 14% | -8% | · | -12
C=CC(C1=CC(=O)C(OC)=C(OC)C1=O)c1ccccc1 (stereo unspecified) | · | · | · | · | 25µM* | ·
COc1ccc(-c2nnc(COc3ccc4ccccc4c3)o2)cc1OC | -3% | ? | 21µM* | ? | -19% | -8
CCOc1cccc(-c2nc3ccccc3c(=O)o2)c1 | · | · | ? | · | 41% | 84
COc1ccc(CN2C(=O)/C(=C/c3ccncc3)SC2=S)cc1 | 3% | ? | ? | ? | -9% | -72*
Cc1ccc(C(=O)N/N=C\c2cc3c(cc2Br)OCO3)s1 | -3% | -5% | 11µM* | ? | 4% | 41
CCOC(=O)c1ccccc1NC(=O)C=C(C)C | 30% | 3% | 7% | ? | 11% | -11
CCc1cc2c(cc3c(=O)n(CC(=O)N4CCC(C)CC4)nc(CC)n32)s1 | · | · | · | 6%[46.1 µM] | -4% | -38
Cc1cc(C)c(CN2CCN(C(=O)Cn3ccc(N)nc3=O)CC2)c(C)c1 | -13% | -38% | · | · | -19% | 35
COc1cc(CCC(=O)NCc2ccc3c(c2)CCN3C(=O)c2cccc(C)c2)cc(OC)c1OC | · | · | -20%[46.1 µM] | · | -5% | 7
CC(C)C(NC(=O)CN1C(=O)c2ccccc2S1(=O)=O)C(C)C | 7% | 6% | · | · | -13% | -11
Cc1cc(=O)oc2c(C)c(OCC(=O)N3CCN(c4ccc(F)cc4)CC3)ccc12 | 1% | ? | 2%[46.1 µM] | ? | -5% | -17
Cc1cc(C)c(-c2csc(-c3cc4ccccc4oc3=O)n2)cc1C | · | · | -6%[46.1 µM] | -15%[46.1 µM] | 3% | 7
COc1ccc(N/C(C)=C2/C(=O)C(=O)N(CCO)C2c2ccc([N+](=O)[O-])cc2)cc1 (stereo unspecified) | 6% | -7% | -14% | 1% | -16% | -99*
COc1ccc(S(=O)(=O)NNC(=O)C(=O)NNc2ccccn2)cc1 | 0% | -30% | · | · | 14% | -6
CCOP(=O)(OCC)C(Nc1ccccn1)c1ccc(F)cc1 (stereo unspecified) | -3% | 17% | 26% | 27% | -3% | -70*
O=C(Nc1ccccc1OCc1ccccc1)c1ccccc1Br | -4% | 11µM* | · | · | -9% | 1
CC(C)N1C(=O)c2ccccc2N(Cc2ccccc2)S1(=O)=O | -1% | -16% | · | · | -21% | -62*
Cc1ccc(-c2csc3nc4c5ccccc5c(NCCCN(C)C)nn4c(=O)c23)cc1 | -2% | 3% | · | · | -30% | -99*
CC(=O)NC1=C(NC2CCS(=O)(=O)C2)C(=O)c2ccccc2C1=O (stereo unspecified) | -60% | 7.1µM* | -16% | ? | -39% | -12
O=C(Nc1cc(Sc2nc3ccccc3s2)cc([N+](=O)[O-])c1)c1ccccc1 | 13% | ? | -17% | ? | ? | -36
CCCCCSc1nnc(-c2ccccc2NC(C)=O)c(=O)[nH]1 | 2% | 0% | 0%[46.1 µM] | -13%[46.1 µM] | 19% | ?
CN(C)c1nc2cc3c(cc2cc1CN(CC1CCCO1)C(=O)c1cccc(F)c1)OCO3 (stereo unspecified) | · | · | · | · | 5% | ·
O=C(CCCN1C(=O)/C(=C/c2ccccc2Cl)SC1=S)NNC(=O)c1ccccc1Cl | -20% | 12% | ? | 6.3µM* | ? | -88*
COc1ccc(Cl)cc1NC(=O)C1CCCN(S(=O)(=O)c2ccc3c(c2)CCCC(=O)N3)C1 (stereo unspecified) | · | · | ? | · | -22% | -18
SMILES | SARS PLpro yeast | HCV inh | LASV entry inh | MARV entry inh | FMDV antiviral | HCMV antiviral
Cc1onc(-c2ccccc2Cl)c1C(=O)NCc1nc(-c2ccc(C(F)(F)F)cc2)no1 | -10% | ? | 10µM* | ? | ? | -31
COc1cc(NC(=O)c2csc(N)n2)cc(C(=O)Nc2cccc(C(F)(F)F)c2)c1 | -15% | ? | · | · | 25µM* | -67*!
N#CC(C#N)=NNc1ccc([N+](=O)[O-])cc1 | -14% | 11µM* | ? | ? | -21% | -91*
Cc1ccccc1CN1CCCC(C(=O)Nc2ccc(-c3ccn[nH]3)cc2)C1 (stereo unspecified) | -10% | ? | -28% | ? | -19% | -63*
O=C(Nc1cc(C(F)(F)F)ccc1N1CCCCC1)c1cccc([N+](=O)[O-])c1 | -2% | ? | -1% | -29% | -25% | -77*
CC1CN(CC(O)COC(c2ccc(Cl)cc2)c2ccc(Cl)cc2)CC(C)O1 (stereo unspecified) | -19% | 10µM* | -24% | ? | ? | 53
O=C(Nc1ccc(C(F)(F)F)cc1)c1cc(S(=O)(=O)NC2CCCCCC2)ccc1F | · | · | -4%[46.1 µM] | · | -2% | -78*
COc1cccc(OCCNc2cc(N3CCOCC3)ccc2[N+](=O)[O-])c1 | -20% | 14µM* | 23% | 10% | -1% | 31
COc1ccc(/C=C2\C(=O)ON=C2c2ccccc2)cc1OC | 2% | -4% | · | · | ? | 24
O=C1C(=Cc2cccc(O)c2O)SC(=S)N1CCCN1CCOCC1 | · | · | · | · | 0% | -97*
COc1ccc(-c2noc(=O)n2CC(=O)N2CCC(Cc3ccccc3)CC2)cc1 | -1% | ? | · | · | -26% | ?
Cc1cnc(-n2ncc(C(=O)N(C)C3CCOC3)c2C)nc1-c1ccc(F)cc1 (stereo unspecified) | · | · | · | · | 26% | ·
CC1(C(=O)NS(=O)(=O)c2cccc(OC(F)F)c2)CCN1C(=O)Cc1ccccc1 (stereo unspecified) | · | · | · | · | 1% | 14
COC(=O)/C(=C\c1cc(OC)c(OC)c(OC)c1)c1nc2ccccc2[nH]1 | 5% | ? | ? | -16%[46.1 µM] | 16µM* | -98*
C[C@@H]1COC(=O)[C@H](Cc2ccc(F)cc2)CC/C=C/C[C@@H](CC(=O)N[C@@H](CO)Cc2ccccc2)C(=O)N1 | 0% | 3% | · | · | -13% | 10
CC(=O)Nc1ccc(NC(=O)CN(c2ccc([N+](=O)[O-])cc2)S(=O)(=O)c2ccccc2)cc1 | 1% | -20% | · | · | -2% | ?
CCn1c2ccccc2c2cc(/C=N/NC(=O)c3cccc(C)c3)ccc21 | -1% | ? | -27% | ? | -10% | 20
O=C(/C=C/Nc1ccc(F)cc1F)c1cccs1 | 13% | 0% | 1.4µM* | ? | 20µM* | 49
COc1cc2nc(N3CCNCC3)nc(N)c2cc1OC | -2% | 22µM* | 4% | ? | 9% | ?
CCOc1cc(CNc2ccc(N(C)C)cc2)cc(Br)c1OCC(=O)NC(C)(C)C | -22% | 11µM* | ? | -10% | 14µM* | -18
COc1ccc(-c2csc(=Nc3ccccc3)n2CCO)cc1F | · | · | -24%[46.1 µM] | ? | ? | -8
COc1ccc(-n2ncc(C(=O)NCCc3ccsc3)c2C2CCN(C(=O)OC(C)(C)C)CC2)cc1 | · | · | ? | · | 11% | +
O=C(N/N=C\c1c(O)ccc2ccccc12)c1ccc(O)cc1 | 13µM* | ? | · | · | 26% | -98*
Cc1nn(-c2ccccc2)c(N)c1-c1ccccc1 | 2% | 1% | ? | ? | 19% | -10
